# Measured values taken from PubChem BioAssay AID743383 (National Center for Advancing Translational Sciences (NCATS), 2014).
# Activity calls are given as the source filed them. Calls follow the shape of the full dose curve.
# Target: Phosphatidylinositol 5-phosphate 4-kinase type-2 alpha (Homo sapiens) (UniProt P48426)
# Test: qHTS for Inhibitors of PI5P4K: PI5P4K-alpha 32P-ATP TLC Secondary Assay for Probe SAR
# Conditions: recombinant PI5P4K-alpha, 32P-ATP TLC PI(4,5)P2 formation
# Description: In addition to finding PI5P, we discovered the type II phosphatidylinositol 5-phosphate 4-kinase (PI5P4K) family (alpha, beta, gamma isoforms) that catalyze the conversion of PI5P to PI(4,5)P2. Alternatively, PI(4,5)P2 can also be synthesized through phosphatidylinositol-4-phosphate (PI4P) by the type I phosphatidylinositol 4-phosphate 5-kinases (PI4P5K). These PI5P4K enzymes therefore represent one way by which cells can regulate endogenous PI5P levels and play important roles in insulin signaling and in stress responses. […] A qHTS PI5P4K-alpha ADP-Glo assay was developed to identify specific modulators of human PI5P4K, phosphatidylinositol-5-phosphate 4-kinase (Type II PIPK). To confirm that the active compounds and their analogs were true and selective inhibitors, a secondary Thin-layer Chromatography (TLC) assay against recombinant PI5P4K-alpha, PI4P5K-alpha or PI5P4K-beta that utilize a radioactively labeled ATP were developed. The data herein are the result of the PI5P4Kalpha TLC assay. […]
# The kinase reaction was carried out in a total of 50 microL of kinase buffer (50 mM HEPES pH 7.4 and 10 mM MgCl2) containing 20 microM of the lipids that were suspended by sonication. […] The radiolabeled product, PI(4,5)P2, was quantified with a phosphorimager (Molecular Dynamics, STORM840, GE Healthcare, Waukesha, WI, USA).
# Phosphatidylinositol 5-phosphate 4-kinase type-2 alpha (Homo sapiens), sequence (P48426 whole entry, looked up): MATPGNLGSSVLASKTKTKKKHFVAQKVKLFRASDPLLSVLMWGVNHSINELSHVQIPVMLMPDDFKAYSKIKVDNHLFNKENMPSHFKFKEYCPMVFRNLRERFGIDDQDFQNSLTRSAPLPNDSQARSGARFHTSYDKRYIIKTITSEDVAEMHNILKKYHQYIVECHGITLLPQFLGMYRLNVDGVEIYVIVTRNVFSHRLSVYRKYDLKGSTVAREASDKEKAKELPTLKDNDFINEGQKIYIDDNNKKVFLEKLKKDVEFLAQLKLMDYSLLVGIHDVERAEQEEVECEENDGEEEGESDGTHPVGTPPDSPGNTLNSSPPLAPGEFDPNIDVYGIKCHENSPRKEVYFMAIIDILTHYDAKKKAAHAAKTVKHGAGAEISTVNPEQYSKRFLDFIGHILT
row,SMILES,Potency
1,O=C1Nc2ccc(C(=O)c3ccco3)cc2/C1=C/c1cc(Cl)c(O)c(Cl)c1,18 nM (active)
